# In PubChem BioAssay AID778 (Sanford-Burnham Center for Chemical Genomics, 2007):
# The whole screen tested about 96,000 compounds, of which about 20,000 (21%) were called active. The list is a sample of the results. Values without a mark were called inactive.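 Rule for the calls: active = CYP2C19 inhibition above a set limit at 5 µM in the primary screen (cut at about 50% in these data); inactive = the rest.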
# Target: Cytochrome P450 2C19 (Homo sapiens) (UniProt P33261)
# Assay: blockers of cytochrome P450 2C19 activity – biochemical, luminescence, ADME assay, primary screen (AID 778);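 note: plate controls were negative control wells for no effect and 2.5 mM tranylcypromine positive control for full effect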
# Details: CYP2C19 Supersomes, luciferin-H EGE luminescence, 30 min; at 5 µM; stronger effect = higher value
# Sequence of Cytochrome P450 2C19 (Homo sapiens) (P33261 whole entry, looked up): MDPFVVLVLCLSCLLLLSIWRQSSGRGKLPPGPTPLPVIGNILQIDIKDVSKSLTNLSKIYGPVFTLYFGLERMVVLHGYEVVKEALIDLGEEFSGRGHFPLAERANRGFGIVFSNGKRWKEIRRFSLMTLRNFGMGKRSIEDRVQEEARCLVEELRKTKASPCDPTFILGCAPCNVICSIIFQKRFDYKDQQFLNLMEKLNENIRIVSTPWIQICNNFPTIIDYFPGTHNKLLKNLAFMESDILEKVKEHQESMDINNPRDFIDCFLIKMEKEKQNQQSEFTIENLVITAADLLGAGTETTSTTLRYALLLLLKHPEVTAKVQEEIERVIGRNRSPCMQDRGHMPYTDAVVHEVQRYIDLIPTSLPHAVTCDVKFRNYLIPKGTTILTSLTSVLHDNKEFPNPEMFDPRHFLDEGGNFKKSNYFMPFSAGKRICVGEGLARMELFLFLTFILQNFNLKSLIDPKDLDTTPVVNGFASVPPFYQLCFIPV
row,SMILES,inhibition
1,Cc1nn(-c2ccccc2)c(CC(C)(C)C(=O)O)c1C(=O)O,7.2%
2,CCOC(=O)c1cnc(SC)nc1Sc1ccc(Cl)cc1Cl,25.2%
3,Cc1ccc(-c2ccc(=O)n(CC(=O)NCCCN3CCCCC3)n2)cc1,6.9%
4,CCC(c1nnnn1Cc1ccco1)N(Cc1cc2cc(OC)ccc2[nH]c1=O)C1CCCCC1 (stereo not given),53.6% (active)
5,COC(=O)C1CCN(CC(N)=O)CC1,-8.8%
6,Cc1ccc(S(=O)(=O)N2C3C=CC(C3)C2C(=O)O)cc1 (stereo not given),10.3%
7,O=C(Nc1nccs1)C1CCN(S(=O)(=O)c2ccc(Cl)c(C(F)(F)F)c2)CC1,36.3%
8,O=C(CN(c1ccccc1)S(=O)(=O)c1ccc(Cl)cc1)Nc1ccccc1C(=O)N1CCCC1,86.7% (active)
9,COc1ccc(-c2cn3ccsc3n2)cc1,14.3%
10,CS(=O)(=O)NCc1ccc(C(=O)NCc2ccccc2)cc1,-8.4%
11,O=C1C(Cl)=C(N2CCOCC2)C(=O)N1c1ccccc1,84.7% (active)
12,COC(=O)c1cc(OC)c(OC)cc1NC(=O)C1CCCO1 (stereo not given),23.5%
13,CCOc1cccc(SCc2noc(C(=O)NC(C)C)c2C(=O)O)c1,8.8%
14,CSc1nc(N)c(C#N)c(-c2ccccc2Cl)c1C#N,-13.6%
15,COc1ccc(OCC(=O)N2CCN(C(=O)COc3ccccc3)CC2)cc1,19.3%
16,O=C(Nc1cc(N2CCOCC2)ncn1)NC1(C(F)(F)F)Oc2ccc(Cl)cc2O1 (stereo not given),1%
17,COc1ccc(/C=C2/S/C(=N/N=C3\CC4CCC3(C)C4(C)C)NC2=O)cc1 (stereo not given),-9.6%
18,CCc1ccccc1NC(=O)c1cccs1,-1%
19,O=C(Nc1ccc2oc(-c3ccc4ccccc4c3)nc2c1)c1cccs1,-16.3%
20,CC(C)Cc1cc(C(=O)Nc2cc(Br)ccc2O)no1,-2.9%
21,COn1c(=O)c(=O)n(OC)c2ccccc21,-6.8%
22,CC(C)n1c(C(O)c2ccccc2)nc2ccccc21 (stereo not given),67.7% (active)
23,COc1cc(-n2c(C)nc3cc(C(=O)NCc4ccco4)ccc32)cc(OC)c1OC,42.8%
24,CN(C)/C=C(\C#N)C(=O)c1cccnc1Oc1cccc(F)c1,40.5%

row,SMILES,inhibition
1,Cc1cc2nc(-c3ccc(NC(=O)c4cccnc4)cc3)oc2cc1C,-3.8%
2,Cc1ccc(NC(=O)C2CC(c3ccc(F)cc3)=NO2)cc1 (stereo not given),28.2%
3,CCN1CCCC1CNc1ncnc2c1[nH]c1ccc(F)cc12 (stereo not given),14.6%
4,COc1cccc(Oc2ccc(N)cc2)c1,64.1% (active)
5,COc1ccc(Nc2nc(-c3ccccc3)cs2)cc1,35.2%
6,COCCNc1nc(-n2nc(C)cc2C)nc2sc3c(c12)CCCC3,-16.1%
7,COc1cc2c(cc1OC)CN(C(=O)c1cc(=O)c3ccccc3o1)CC2,19.7%
8,CCOC(=O)N1CCN(CC(=O)Nc2cc(C)nn2-c2nc3ccccc3s2)CC1,39.8%
9,COC(=O)N1CN(C(=O)OC)CN(C(=O)OC)C1,-10.2%
10,Cc1cc(C)c2[nH]c(=O)c(C(c3nnnn3Cc3ccc4c(c3)OCO4)N3CCCC3)cc2c1 (stereo not given),68.4% (active)
11,Cc1ccc(NC2=NC(c3ccccc3)n3c(nc(C)cc3=O)N2)cc1 (stereo not given),42.1%
12,CCOC(=O)C1CCN(C(=O)CSc2cc(=O)n(C)c3ccccc23)CC1,2.4%
13,Cc1ccc2oc(=O)c3cnn(CC(=O)N4CCCCCC4)c3c2c1,-5.2%
14,O=C(Nc1ccccc1)N1CCN(Cc2ccccc2)CC1,76.7% (active)
15,CC(C)CCNC(=O)C1CCCN(S(=O)(=O)c2ccc(F)cc2)C1 (stereo not given),7.6%
16,CCC(c1nnnn1Cc1ccccc1)N(Cc1cc2cc(OC)ccc2[nH]c1=O)CC1CCCO1 (stereo not given),44.9%
17,CCC(=O)Nc1sc(C(=O)N2CCCCC2)c(C)c1C#N,19.7%
18,Cc1ccc(C(c2sc3nc(C)nn3c2O)N2CCN(c3ccccc3)CC2)cc1 (stereo not given),33.7%
19,O=C(NCc1ccco1)C1(c2ccc(Cl)cc2)CCCC1,39.8%
20,O=C(COC(=O)c1n[nH]c2ccccc12)NCc1ccccc1,76.4% (active)
21,CC(=O)NCCc1ccc(S(=O)(=O)N(C)C2CCS(=O)(=O)C2)cc1 (stereo not given),-2.2%
22,CSc1cccc(NC(=O)C2CCCN2S(=O)(=O)c2ccc3c(c2)CCC(=O)N3)c1 (stereo not given),56.8% (active)
23,Cc1cc(C)c(C#N)c(SCS(=O)c2ccc(C(C)(C)C)cc2)n1 (stereo not given),78.5% (active)
24,CC(C)C(=O)Nc1cccc(NC(=S)NC(=O)C(c2ccccc2)c2ccccc2)c1,18.9%

row,SMILES,inhibition
1,CCn1c(NCCc2ccc(OC)c(OC)c2)nc2c1c(=O)n(C)c(=O)n2C,1.8%
2,COc1ccccc1-c1n[nH]c2c1[C@H](C)CC[C@H]2C(C)C,21%
3,O=C(CCS(=O)(=O)c1ccccc1)Nc1nc2c(s1)CCCC2,73.9% (active)
4,COc1ccc(-c2nnco2)cc1OC,11.8%
5,CC(C)n1c(SCC(=O)Nc2ccccc2N2CCCCC2)nc2c1c(=O)n(C)c(=O)n2C,40.4%
6,CS(=O)(=O)N(CC(=O)Nc1ccc(Cl)c(Cl)c1)C1CCCCC1,60.7% (active)
7,O=c1ccc2cc(S(=O)(=O)N3CCN(c4ccccc4)CC3)ccc2o1,1.3%
8,O=S(N1CCCCCC1)C12CC3CC(CC(C3)C1)C2 (stereo not given),77.6% (active)
9,COC(=O)c1c(C)c(C)nc(N)c1C#N,-7.3%
10,O=C(c1ccccc1Oc1ccccc1)N1CCN(c2ccc(F)cc2)CC1,87.1% (active)
11,O=C(c1cccs1)N(C(=O)c1cccs1)c1ccccn1,23%
12,Cc1ccc(-n2c(SCC(=O)Nc3ccc4c(c3)OCO4)nnc2-c2ccoc2C)cc1,-13%
13,COc1ccc(CCNC(=O)CSc2nc(C)nc3c2oc2ccccc23)cc1OC,-3.9%
14,CC(Nc1nc(N2CCCC2)nc2ccccc12)c1ccccc1 (stereo not given),15.5%
15,Cc1ccc(OCC(=O)Nc2ccc(-c3nnc(-c4ccco4)o3)cc2)cc1,44.4%
16,CCN(CC)C(=O)CSC1c2ccccc2C(=O)N1c1ccccc1 (stereo not given),49.3%
17,CCN(CC)c1nc(-c2ccccc2)cc(C(F)(F)F)c1C#N,11.4%
18,CC1CCCCC1NC(=O)CSc1nnc(N)s1 (stereo not given),4%
19,Cc1ccc(NC2(C#N)C(=O)Nc3ccccc32)cc1 (stereo not given),60.3% (active)
20,O=C(CN1CCN(c2ccc(Cl)cc2)CC1)N1CCCC1,62.9% (active)
21,CCN(Cc1cc2cc(C)ccc2[nH]c1=O)S(=O)(=O)c1ccccc1,31.8%
22,O=C(CNC(=O)c1ccccc1)NCC(=O)OCc1ccc(Cl)cc1,7.3%
23,O=C(c1cccs1)N1CCCC(c2nc(-c3ccc(F)cc3)no2)C1 (stereo not given),64% (active)
24,CC(Oc1ccc(F)cc1F)C(=O)/C=C/N(C)C (stereo not given),-6.9%

row,SMILES,inhibition
1,CCCCCCc1cc2cc(-c3nnc(-c4ccccc4)o3)c(=O)oc2cc1O,27.4%
2,CCOc1cc(-c2cc(-c3ccc(OC)cc3)nc(N)c2C#N)ccc1O,19.9%
3,CCOC(=O)/C=c1\s/c(=C\c2ccccc2OC)c(=O)n1CC(=O)N1CCOCC1,-9.3%
4,CCOc1ccc(N(CC(=O)NC2CCCCCC2)S(=O)(=O)c2c(C)[nH]c(=O)[nH]c2=O)cc1,25.2%
5,Cc1nc2ccc(C(=O)O)cc2[nH]1,-2.4%
6,COCc1[nH][nH]c(=O)c1C=Nc1ccc(F)cc1F,-10.3%
7,Cc1nc2c(-c3ccccc3)c(C)[nH]n2c(=O)c1Cl,-1%
8,CCOc1ccccc1N(CC(=O)NC1CCCCC1)C(=O)CCCC(=O)Nc1ccccn1,68.9% (active)
9,Cc1cc(C)nc(NC(=O)C(C)N2C(=O)c3ccccc3C2=O)n1 (stereo not given),-21.4%
10,CC(=O)c1cc(-c2ccccc2)[nH]c1N1CCCC1,10.4%
11,Cc1nn(C)cc1C(=O)NNC(=S)Nc1ccc(Cl)cc1,8.5%
12,O=C(CNS(=O)(=O)c1ccc(Br)s1)N1CCN(C(=O)c2ccco2)CC1,26.7%
13,Clc1ccccc1SCc1nc2ccccc2[nH]1,83.2% (active)
14,O=C(OC1CCCCC1=O)c1cccc(S(=O)(=O)NCc2ccccc2)c1 (stereo not given),41.1%
15,CC(C)COC(=O)c1ccc(NC(=O)C2C3C=CC(C3)C2C(=O)O)cc1 (stereo not given),54.2% (active)
16,COc1ccccc1-n1cnc2cc(C(=O)NCC3CCCO3)ccc21 (stereo not given),13.8%
17,Cc1ccccc1OCC(=O)NCC(=O)OCC(=O)c1ccc2ccccc2c1,-2%
18,Cc1ccccc1CN1CCN(C(=O)c2cccc(F)c2)CC1,98.4% (active)
19,O=C(CSc1nnc(-c2ccoc2)o1)N1CCOCC1,-14.6%
20,COC(=O)c1ccc(NC(=O)Nc2ccc(C)cc2)cc1,2.9%
21,CC1CCC2(CC1)NC(=O)N(CC(=O)c1cccn1C)C2=O (stereo not given),9.9%
22,CCOC(=O)C1CCCN(Cc2nc(N)nc(Nc3ccc(C)cc3)n2)C1 (stereo not given),6.3%
23,COc1ccc(-c2cc(C(F)(F)F)n3nc(C(=O)N4CCOCC4)c(Cl)c3n2)cc1,-7.1%
